Reference: PubChem BioAssay AID1159580 (chemical genetic matrix, 2015)
Several values for one entry are separate records, joined by “and”; a condition that tells them apart may be missing. Identical values can stand only once. Screen size: about 5,500 compounds; about 2,000 (36%) were called active. About 18% were inconclusive and are not listed. Rule as the data show it: active = normalized growth mostly below about 0.91 (no sharp cut-off); inconclusive = no clear call, values can overlap the other calls; inactive = mostly above about 0.92. The list shows a part of the results.

Assay: chemical genetic growth profiling, strain panel (AID 1159580);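 also: tested at 20 µM; growth read once vehicle control cultures reached saturation at 30 °C; 1 = growth at the plate median or of vehicle wells; lower values mean less growth of the strain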
Settings: S. cerevisiae deletion strains, growth OD

Measured: normalized growth

CC1(C)OC(=O)NC1=O
inactive: locus YAL021C, strain ccr4, hits give low values 0.996 | locus YAL026C, strain drs2, hits give low values 0.976 | locus YAL030W, strain snc1, hits give low values 1.01 | locus YBL061C, strain skt5, hits give low values 1.02 | locus YBR009C, strain hhf1, hits give low values 1 | locus YBR021W, strain FUR4, hits give low values 0.996 | locus YBR023C, strain chs3, hits give low values 1.01 | locus YBR171W, strain sec66, hits give low values 1.01 | locus YBR229C, strain ROT2, hits give low values 0.984 | locus YBR231C, strain swc5, hits give low values 1.04 | locus YBR279W, strain paf1, hits give low values 1.01 | locus YCL011C, strain gbp2, hits give low values 1 | locus YCL016C, strain dcc1, hits give low values 1 | locus YCL029C, strain bik1, hits give low values 0.969 | locus YCL069W, strain vba3, hits give low values 1 | locus YCR088W, strain abp1, hits give low values 0.994 | locus YDL005C, strain med2, hits give low values 0.997 | locus YDL035C, strain GPR1, hits give low values 1.04 | locus YDL040C, strain nat1, hits give low values 1.01 | locus YDL074C, strain BRE1, hits give low values 0.986 | locus YDL101C, strain DUN1, hits give low values 0.981 | locus YDL134C, strain PPH21, hits give low values 1.02 | locus YDL185W, strain tfp1, hits give low values 0.979 | locus YDL192W, strain arf1, hits give low values 0.985 | locus YDR001C, strain nth1, hits give low values 0.992 | locus YDR069C, strain doa4, hits give low values 1.03 | locus YDR101C, strain arx1, hits give low values 1 | locus YDR137W, strain rgp1, hits give low values 1 | locus YDR159W, strain sac3, hits give low values 0.983 | locus YDR162C, strain NBP2, hits give low values 1.01 | locus YDR195W, strain ref2 1.01 | locus YDR297W, strain sur2, hits give low values 1.02 | locus YDR318W, strain mcm21, hits give low values 0.98 | locus YDR334W, strain swr1, hits give low values 0.993 | locus YDR335W, strain msn5, hits give low values 1.02 | locus YDR388W, hits give low values 0.98 | locus YDR392W, strain spt3, hits give low values 0.944 | locus YDR502C, strain sam2, hits give low values 0.994 | locus YEL003W, strain gim4, hits give low values 1 | locus YEL037C, strain rad23, hits give low values 0.992 | locus YEL061C, strain CIN8 (second series), hits give low values 0.991 | locus YEL061C, strain CIN8, hits give low values 0.991 | locus YER015W, strain faa2, hits give low values 1.01 | locus YER016W, strain bim1, hits give low values 1.01 | locus YER110C, hits give low values 0.965 | locus YER111C, strain swi4, hits give low values 0.993 | locus YER155C, strain BEM2 (second series), hits give low values 0.972 | locus YER155C, strain BEM2, hits give low values 0.994 | locus YER167W, strain BCK2, hits give low values 0.997 | locus YFR010W, strain ubp6, hits give low values 1.03 | locus YGL078C, strain dbp3, hits give low values 0.975 | locus YGL086W, strain mad1, hits give low values 1 | locus YGL167C, strain pmr1, hits give low values 1.01 | locus YGL173C, strain kem1, hits give low values 1.04 | locus YGL227W, strain vid30, hits give low values 0.968 | locus YGL240W, strain doc1, hits give low values 1.02 | locus YGL248W, strain PDE1, hits give low values 0.985 | locus YGL253W, strain hxk2, hits give low values 1.01 | locus YGR078C, strain PAC10, hits give low values 0.992 | locus YGR135W, strain pre9, hits give low values 0.958 | locus YGR252W, strain gcn5, hits give low values 0.969 | locus YHR013C, strain ard1, hits give low values 1.01 | locus YHR027C, strain rpn1, hits give low values 1.01 | locus YHR030C, strain SLT2, hits give low values 0.994 and 1.03 | locus YHR079C, strain IRE1 (second series), hits give low values 0.983 | locus YHR079C, strain IRE1, hits give low values 1.02 | locus YHR094C, strain hxt1, hits give low values 0.972 | locus YHR129C, strain ARP1, hits give low values 0.998 | locus YHR142W, strain chs7, hits give low values 1 | locus YHR200W, strain rpn10, hits give low values 0.981 | locus YIL066C, strain RNR3, hits give low values 0.993 | locus YIL073C, strain SPO22, hits give low values 0.952 | locus YIL125W, strain kgd1, hits give low values 0.988 | locus YIR030C, strain dcg1, hits give low values 0.972 | locus YJL092W, strain hpr5, hits give low values 0.989 | locus YJL095W, strain BCK1 (second series), hits give low values 1.01 | locus YJL095W, strain BCK1, hits give low values 0.981 and 0.994 | locus YJL115W, strain asf1, hits give low values 0.992 | locus YJL129C, strain trk1, hits give low values 0.94 | locus YJL134W, strain LCB3, hits give low values 0.992 | locus YJL154C, strain vps35, hits give low values 0.995 | locus YJL164C, strain tpk1, hits give low values 0.994 | locus YJL166W, strain qcr8, hits give low values 1.03 | locus YJL168C, strain set2, hits give low values 0.974 | locus YJL187C, strain SWE1 (second series), hits give low values 0.98 | locus YJL187C, strain SWE1, hits give low values 1.02 | locus YJR043C, strain POL32, hits give low values 1.03 | locus YJR066W, strain TOR1, hits give low values 0.957
